Test results from PubChem BioAssay (EPA / NIEHS).
Calls of active or inactive are those of the source. Rule for the calls: active = hit-call score of the fitted dose curve at least 0.9, where 1 is the maximum; inactive = score below 0.9.

Key:
[1] = ATG_GLI_CIS: Attagene CIS-FACTORIAL HepG2 Assay for human Zinc Finger Protein GLI1 (AID 2282945); details: HepG2, Attagene cis-factorial reporter mRNA, GLI element; actives raise or lower the signal
Summary of the method: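 HepG2 cells transiently transfected with cis-promoter multiplexed reporter units report endogenous transcription factor activity. After 24 h chemical exposure, reporter mRNA was quantified by RT-PCR, 6-FAM labelling, HpaI digestion and capillary electrophoresis, with bidirectional fitting against DMSO.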

[2] = ATG_GRE_CIS: Attagene CIS-FACTORIAL HepG2 Assay for human Glucocorticoid Response Elements (GRE) (AID 2282947); details: HepG2 GRE cis-reporter, Attagene multiplex mRNA; actives raise or lower the signal
Summary of the method: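 HepG2 cells transiently transfected with multiple cis-promoter reporter units measure endogenous TF activity; 24 h compound exposure. Reporter mRNA quantified by RT-PCR, FAM labelling, HpaI digestion and capillary electrophoresis; bidirectional fit vs DMSO baseline.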

[3] = ATG_ISRE_CIS: Attagene CIS-FACTORIAL HepG2 Assay for human Interferon Regulatory Factor 1 (IRF1) binding to an Interferon-Stimulated Response Element (ISRE) (AID 2282948); details: HepG2 ISRE cis-reporter (Attagene), mRNA transcription readout; actives raise or lower the signal
Summary of the method: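 Cell-based cis-reporter assay; HepG2; 24 h exposure; reporter mRNA by RT-PCR plus capillary electrophoresis fluorescence; activity in either direction scored relative to DMSO.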

[4] = ATG_M_32_CIS: Attagene CIS-FACTORIAL HepG2 Assay for M32 Transcription Factor (Internal Marker) (AID 2282949); details: HepG2 Attagene cis-factorial M32 reporter, mRNA; actives raise or lower the signal;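 note: background control marker of the multiplexed CIS panel rather than a real target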
Summary of the method: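 Internal background marker read-out: RT-PCR/capillary electrophoresis fluorescence of reporter transcripts from transiently transfected HepG2 cells after 24 h chemical exposure. Activity fitted bidirectionally relative to DMSO negative control.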

[5] = ATG_M_06_CIS: Attagene CIS-FACTORIAL HepG2 Assay for M06 Transcription Factor (Internal Marker) (AID 2282950); details: HepG2 Attagene CIS-FACTORIAL M06 internal marker reporter; actives raise or lower the signal
Summary of the method: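 Terse: HepG2, transient MRTU transfection (FuGene 6), 24 h dosing; total RNA, oligo(dT) RT, PCR, FAM label, HpaI cut, capillary electrophoresis; bidirectional fit vs DMSO baseline; background-control endpoint.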

[6] = target: Hypoxia-inducible factor 1-alpha (Homo sapiens) (UniProt Q16665); assay: ATG_HIF1a_CIS: Attagene CIS-FACTORIAL HepG2 Assay for human Hypoxia Inducible Factor 1 (HIF1A) (AID 2282951); details: HepG2 Attagene cis-factorial HIF1a reporter transcription; actives raise or lower the signal
Summary of the method: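 HepG2 cells transiently transfected with multiple cis-regulated reporter transcription units measure endogenous transcription factor activity. After 24 h exposure, reporter mRNA is quantified by RT-PCR with 6-FAM labelling, HpaI digestion and capillary electrophoresis. Bidirectional fitting against DMSO.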

[7] = target: Hepatocyte nuclear factor 6 (Homo sapiens) (UniProt Q9UBC0); assay: ATG_HNF6_CIS: Attagene CIS-FACTORIAL HepG2 Assay for human Hepatocyte Nuclear Factor 6 (HNF6) (AID 2282952); details: HepG2 Attagene cis-factorial HNF6 reporter transcription; actives raise or lower the signal
Summary of the method: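 HepG2 cells transiently transfected with cis-element-driven multiple reporter transcription units, dosed 24 h; reporter mRNA quantified by RT-PCR, FAM primer extension, HpaI digestion and capillary electrophoresis; bidirectional fit versus DMSO baseline.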

[8] = target: Heat shock factor protein 1 (Homo sapiens) (UniProt Q00613); assay: ATG_HSE_CIS: Attagene CIS-FACTORIAL HepG2 Assay for human Heat Shock Transcription Factor 1 (HSE) (AID 2282953); details: HepG2 HSE cis-reporter, Attagene RNA transcription; actives raise or lower the signal
Summary of the method: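 Read-out: fluorescence of reporter-specific RT-PCR fragments separated by capillary electrophoresis. HepG2 carrying transfected cis-element reporter units; 24 h dosing; activity fitted in both directions relative to DMSO baseline.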

[9] = ATG_MRE_CIS: Attagene CIS-FACTORIAL HepG2 Assay for human Metal Responsive Element (MRE) (AID 2282954); details: HepG2 MRE cis-reporter transcription, Attagene multiplex; actives raise or lower the signal
Summary of the method: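 HepG2 cells transiently transfected with multiple cis-element reporter units measure endogenous MTF1-driven transcription. After 24 h compound exposure, reporter mRNA is quantified by RT-PCR with 6-FAM labelling, HpaI digestion and capillary electrophoresis; bidirectional fits versus DMSO.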

[10] = ATG_PBREM_CIS: Attagene CIS-FACTORIAL HepG2 Assay for human Phenobarbital-responsive Enhancer Module (PBREM) (AID 2282955); details: HepG2 PBREM cis-reporter, Attagene multiplexed transcription; actives raise or lower the signal
Summary of the method: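 HepG2 cells transiently transfected with multiple cis-regulated reporter units measure endogenous transcription factor activity; 24 h compound exposure. Reporter mRNA quantified by RT-PCR, fluorescent labelling, HpaI digestion and capillary electrophoresis; bidirectional fit versus DMSO.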

[11] = target: Paired box protein Pax-6 (Homo sapiens) (UniProt P26367); assay: ATG_Pax6_CIS: Attagene CIS-FACTORIAL HepG2 Assay for human Paired Box 6 (PAX6) (AID 2282956); details: HepG2 CIS-FACTORIAL PAX6 reporter transcription, RNA readout; actives raise or lower the signal
Summary of the method: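 Multiplexed cis-reporter HepG2 system; 24 h treatment; reporter mRNA read by RT-PCR/CE fluorescence; bidirectional fit vs DMSO.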

[12] = ATG_PXRE_CIS: Attagene CIS-FACTORIAL HepG2 Assay for human Pregnane X Receptor Element (PXRE) (AID 2282957); details: HepG2 Attagene CIS-FACTORIAL PXRE reporter, mRNA; actives raise or lower the signal
Summary of the method: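 HepG2 cells transiently transfected with cis-regulated multiple reporter transcription units; endogenous factor activity measured as reporter mRNA 24 h after dosing. RT-PCR, fluorescent primer extension, HpaI digestion, capillary electrophoresis; bidirectional fit versus DMSO baseline.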

[13] = ATG_PPRE_CIS: Attagene CIS-FACTORIAL HepG2 Assay for human Peroxisome Proliferator-activated Response Element (PPRE) (AID 2282958); details: HepG2 PPRE cis-element reporter, Attagene transcription factor profiling; actives raise or lower the signal
Summary of the method: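 HepG2 cells are transiently transfected with multiplexed cis-promoter reporter units to report endogenous PPAR activity. After 24 h dosing, reporter mRNA is read by RT-PCR and capillary electrophoresis. Fitting is bidirectional against DMSO.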

[14] = ATG_RORE_CIS: Attagene CIS-FACTORIAL HepG2 Assay for human RAR-related Orphan Receptor Element (RORE) (AID 2282959); details: HepG2 Attagene cis-factorial RORE reporter, mRNA; actives raise or lower the signal
Summary of the method: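 HepG2 cells carrying transiently transfected cis-regulated reporter units; RORE-driven reporter mRNA quantified 24 h post-dosing by RT-PCR, 6-FAM primer extension, HpaI digestion and capillary electrophoresis. Bidirectional fit versus DMSO.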

[15] = ATG_Sox_CIS: Attagene CIS-FACTORIAL HepG2 Assay for human SRY-box transcription factor (SOX) (AID 2282960); details: HepG2 Attagene cis-factorial SOX reporter, mRNA; actives raise or lower the signal
Summary of the method: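 HepG2 cells transiently transfected with multiple cis-regulated reporter units, then dosed for 24 h. Reporter mRNA quantified by RT-PCR, fluorescent labelling, HpaI digestion and capillary electrophoresis; bidirectional fit versus DMSO.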

[16] = target: Transcription factor Sp1 (Homo sapiens) (UniProt P08047); assay: ATG_Sp1_CIS: Attagene CIS-FACTORIAL HepG2 Assay for human Specificity Protein 1 (Sp1) (AID 2282961); details: HepG2 Sp1 cis-reporter transcription, actives raise or lower the signal
Summary of the method: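 HepG2 cells transiently transfected with multiplexed cis-regulated reporter constructs, chemical exposure 24 h. Reporter mRNA quantified by RT-PCR with capillary electrophoresis; bidirectional fit relative to DMSO.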

[17] = ATG_SREBP_CIS: Attagene CIS-FACTORIAL HepG2 Assay for human Sterol Regulatory Element Binding (SREBP) (AID 2282962); details: HepG2 Attagene cis-factorial SREBP reporter, mRNA; actives raise or lower the signal
Summary of the method: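 mRNA induction of transfected cis-promoter reporters in HepG2 cells, 24 h post-dose. Detection: RT-PCR with 6-FAM-labelled products, HpaI digest, capillary electrophoresis. DMSO served as negative control and baseline.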

[18] = target: Signal transducer and activator of transcription 3 (Homo sapiens) (UniProt P40763); assay: ATG_STAT3_CIS: Attagene CIS-FACTORIAL HepG2 Assay for human Signal Transducer and Activator of Transcription 3 (STAT3) (AID 2282963); details: HepG2, Attagene cis-factorial STAT3 reporter transcription; actives raise or lower the signal
Summary of the method: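 HepG2 cells transiently transfected with cis-element-driven multiple reporter transcription units; after 24 h chemical exposure, reporter mRNA measured by RT-PCR, 6-FAM primer-extension labelling, HpaI digestion and capillary electrophoresis. Bidirectional fitting versus DMSO baseline.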

[19] = ATG_TA_CIS: Attagene CIS-FACTORIAL HepG2 Assay for human TA Basal Promoter (AID 2282964); details: HepG2 Attagene CIS-factorial TA basal promoter reporter; actives raise or lower the signal
Summary of the method: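 Transfected HepG2, 24 h compound exposure; RNA → RT-PCR → FAM primer extension → HpaI cut → CE fluorescence. Gain/loss-of-signal fitted against DMSO negative control. Background-control readout.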

Measured: AC50

Chain of Paired box protein Pax-6 (Homo sapiens) (P26367 whole entry, looked up): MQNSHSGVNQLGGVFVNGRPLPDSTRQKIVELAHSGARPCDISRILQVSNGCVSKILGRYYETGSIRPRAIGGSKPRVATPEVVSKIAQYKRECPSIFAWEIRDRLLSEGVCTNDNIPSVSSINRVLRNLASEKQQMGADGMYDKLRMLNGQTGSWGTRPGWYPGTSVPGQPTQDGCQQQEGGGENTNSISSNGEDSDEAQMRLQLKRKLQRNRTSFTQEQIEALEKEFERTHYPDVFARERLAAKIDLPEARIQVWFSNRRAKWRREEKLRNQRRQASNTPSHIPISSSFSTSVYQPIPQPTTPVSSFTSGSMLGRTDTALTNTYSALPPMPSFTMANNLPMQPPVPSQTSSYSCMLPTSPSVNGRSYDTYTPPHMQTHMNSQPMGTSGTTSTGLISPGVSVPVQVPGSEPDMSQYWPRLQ
Chain of Hypoxia-inducible factor 1-alpha (Homo sapiens) (Q16665 whole entry, looked up): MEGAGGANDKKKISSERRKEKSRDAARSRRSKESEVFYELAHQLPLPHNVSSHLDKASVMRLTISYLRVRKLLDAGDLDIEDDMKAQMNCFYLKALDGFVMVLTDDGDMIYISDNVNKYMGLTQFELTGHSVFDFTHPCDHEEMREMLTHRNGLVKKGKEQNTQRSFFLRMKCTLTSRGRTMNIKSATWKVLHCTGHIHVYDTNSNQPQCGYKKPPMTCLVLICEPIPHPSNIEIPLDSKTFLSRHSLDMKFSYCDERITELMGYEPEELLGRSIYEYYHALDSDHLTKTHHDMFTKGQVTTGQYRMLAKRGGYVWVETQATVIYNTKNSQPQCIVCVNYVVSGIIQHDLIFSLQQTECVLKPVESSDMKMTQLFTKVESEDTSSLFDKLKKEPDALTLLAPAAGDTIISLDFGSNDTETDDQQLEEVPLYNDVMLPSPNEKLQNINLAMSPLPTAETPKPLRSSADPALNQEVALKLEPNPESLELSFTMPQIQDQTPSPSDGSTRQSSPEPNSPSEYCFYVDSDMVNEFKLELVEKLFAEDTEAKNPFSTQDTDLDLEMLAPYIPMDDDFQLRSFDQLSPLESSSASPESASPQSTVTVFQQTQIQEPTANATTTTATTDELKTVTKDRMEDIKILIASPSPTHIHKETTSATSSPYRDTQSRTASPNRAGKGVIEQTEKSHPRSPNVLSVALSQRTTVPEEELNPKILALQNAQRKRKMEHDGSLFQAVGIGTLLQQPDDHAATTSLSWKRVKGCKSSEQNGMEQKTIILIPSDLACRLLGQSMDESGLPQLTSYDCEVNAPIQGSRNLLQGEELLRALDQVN
Chain of Heat shock factor protein 1 (Homo sapiens) (Q00613 whole entry, looked up, the tested form may be a part): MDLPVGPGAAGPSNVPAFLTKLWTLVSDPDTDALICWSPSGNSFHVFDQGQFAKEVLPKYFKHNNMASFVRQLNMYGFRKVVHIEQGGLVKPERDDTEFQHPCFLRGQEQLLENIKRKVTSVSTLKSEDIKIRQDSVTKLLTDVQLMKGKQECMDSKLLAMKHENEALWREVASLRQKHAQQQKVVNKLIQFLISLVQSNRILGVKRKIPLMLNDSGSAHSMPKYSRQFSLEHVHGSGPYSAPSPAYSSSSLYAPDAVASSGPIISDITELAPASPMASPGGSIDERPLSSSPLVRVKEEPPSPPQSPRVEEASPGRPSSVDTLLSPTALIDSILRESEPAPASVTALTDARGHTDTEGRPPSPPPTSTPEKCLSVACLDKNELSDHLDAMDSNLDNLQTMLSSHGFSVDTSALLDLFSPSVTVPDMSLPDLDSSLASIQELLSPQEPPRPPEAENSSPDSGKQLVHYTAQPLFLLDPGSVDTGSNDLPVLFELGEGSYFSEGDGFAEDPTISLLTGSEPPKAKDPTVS
Chain of Signal transducer and activator of transcription 3 (Homo sapiens) (P40763 whole entry, looked up): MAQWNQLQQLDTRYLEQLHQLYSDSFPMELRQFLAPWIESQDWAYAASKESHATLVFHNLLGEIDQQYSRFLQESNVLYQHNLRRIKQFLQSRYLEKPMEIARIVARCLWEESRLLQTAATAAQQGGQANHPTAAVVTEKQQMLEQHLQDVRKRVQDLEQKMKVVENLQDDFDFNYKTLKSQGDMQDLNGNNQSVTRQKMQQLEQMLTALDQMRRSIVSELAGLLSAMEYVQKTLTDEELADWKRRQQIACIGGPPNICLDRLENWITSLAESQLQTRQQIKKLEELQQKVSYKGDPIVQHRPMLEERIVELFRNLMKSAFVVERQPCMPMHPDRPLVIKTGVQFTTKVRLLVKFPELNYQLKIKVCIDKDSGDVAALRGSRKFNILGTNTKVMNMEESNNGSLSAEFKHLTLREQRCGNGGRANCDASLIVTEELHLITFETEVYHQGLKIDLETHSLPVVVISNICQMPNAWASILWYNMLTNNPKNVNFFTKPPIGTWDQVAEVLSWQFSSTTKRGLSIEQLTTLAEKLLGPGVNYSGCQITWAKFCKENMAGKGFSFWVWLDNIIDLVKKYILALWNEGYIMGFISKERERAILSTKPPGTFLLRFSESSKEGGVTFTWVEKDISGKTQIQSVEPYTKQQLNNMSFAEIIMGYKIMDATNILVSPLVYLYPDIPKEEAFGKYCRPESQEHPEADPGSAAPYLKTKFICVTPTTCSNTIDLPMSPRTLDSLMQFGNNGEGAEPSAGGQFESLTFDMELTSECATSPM
Chain of Hepatocyte nuclear factor 6 (Homo sapiens) (Q9UBC0 whole entry, looked up): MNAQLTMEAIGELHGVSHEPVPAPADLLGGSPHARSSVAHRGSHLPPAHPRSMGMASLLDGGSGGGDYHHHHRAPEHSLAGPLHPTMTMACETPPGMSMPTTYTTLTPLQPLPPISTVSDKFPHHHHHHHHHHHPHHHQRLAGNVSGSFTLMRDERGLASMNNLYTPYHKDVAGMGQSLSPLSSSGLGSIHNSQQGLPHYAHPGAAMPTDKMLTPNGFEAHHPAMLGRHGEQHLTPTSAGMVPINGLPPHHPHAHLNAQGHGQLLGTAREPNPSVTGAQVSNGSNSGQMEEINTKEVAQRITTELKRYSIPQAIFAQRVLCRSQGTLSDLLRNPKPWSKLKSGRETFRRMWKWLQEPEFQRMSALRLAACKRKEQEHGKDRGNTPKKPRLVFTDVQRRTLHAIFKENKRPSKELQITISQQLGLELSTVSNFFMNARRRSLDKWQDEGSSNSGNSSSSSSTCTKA
Chain of Transcription factor Sp1 (Homo sapiens) (P08047 whole entry, looked up): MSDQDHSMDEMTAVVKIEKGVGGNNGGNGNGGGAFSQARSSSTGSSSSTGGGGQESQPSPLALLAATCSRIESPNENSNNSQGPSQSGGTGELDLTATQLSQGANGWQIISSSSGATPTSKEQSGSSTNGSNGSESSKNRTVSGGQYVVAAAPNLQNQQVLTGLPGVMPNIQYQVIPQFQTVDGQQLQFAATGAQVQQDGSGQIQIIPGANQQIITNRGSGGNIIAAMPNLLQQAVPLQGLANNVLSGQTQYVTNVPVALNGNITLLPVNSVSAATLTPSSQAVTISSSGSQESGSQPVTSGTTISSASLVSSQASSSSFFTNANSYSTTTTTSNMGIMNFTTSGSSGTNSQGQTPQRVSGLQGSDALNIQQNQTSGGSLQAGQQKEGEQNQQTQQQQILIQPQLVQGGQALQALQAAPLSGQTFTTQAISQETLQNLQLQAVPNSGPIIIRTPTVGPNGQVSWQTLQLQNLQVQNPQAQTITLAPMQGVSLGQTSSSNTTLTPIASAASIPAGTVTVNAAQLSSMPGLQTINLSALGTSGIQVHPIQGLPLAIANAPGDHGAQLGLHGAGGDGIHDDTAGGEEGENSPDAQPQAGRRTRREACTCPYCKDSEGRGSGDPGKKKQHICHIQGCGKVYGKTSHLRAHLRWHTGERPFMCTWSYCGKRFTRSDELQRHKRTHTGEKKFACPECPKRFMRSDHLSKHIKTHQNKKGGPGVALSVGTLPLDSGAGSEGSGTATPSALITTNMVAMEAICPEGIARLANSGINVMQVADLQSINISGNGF

C=CC(=O)OCC(C)OCC(C)OCC(C)OC(=O)C=C (centres undefined)
active: [3] 86.1 µM | [9] 46.1 µM | [11] 64.5 µM | [12] 2.25 µM | [14] 44.5 µM | [17] 100 µM
inactive: all other assays above

CC(C)CC(=O)OCc1ccccc1
inactive: all assays above

CC1=CC(C)C(C=O)CC1 (centres undefined)
active: [12] 27.7 µM
not listed: [16]
inactive: all other assays above

CC(=O)OCCc1ccccc1
not listed: [16]
inactive: all other assays above
